Several values for one entry are separate records, joined by “and”; a condition that tells them apart may be missing. Identical values can stand only once. Results filed as inconclusive are left out. Activity calls are given as the source filed them. Unless noted, calls come from the whole dose curve; as a rule, active = well fitted curve in the direction sought with a large enough effect; inconclusive = small, poorly fitted or top-dose-only effect, or another doubt; inactive = no such curve, though single readings can be large; an effect the other way counts as inactive or inconclusive.
Columns and labels:
[1] = Cell Viability - N2a (AID 540); details: N2a mouse neuroblastoma cell viability; activity change, negative = cytotoxicity: at 92.2 µM (top of the series);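 note: plate controls were DMSO alone for no effect and tamoxifen control for full effect; nearly all actives have a fitted effect of over 45% in size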
In short: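 Mouse neuroblastoma N2a cells (1500/well) were preincubated 5 hr at 37 °C, then exposed to compounds for 40 hr at 37 °C in complete medium. Viability was read as intracellular ATP by CellTiter-Glo luminescence; AC50 from Hill fits.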

[2] = Cellular Toxicity (caspase-3) HepG2 (AID 654);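 note: cells exposed to compound for 16 hours before reading; 0% = DMSO alone and 100% = caspase signal from 100 µM tamoxifen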
In short: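 HepG2 cells (1500/well) in complete medium were treated with compounds for 16 hr at 37 °C. Caspase-3/7 activity was then read as luminescence from peptide-aminoluciferin cleavage. AC50 came from Hill fits, normalized to DMSO and 100 uM tamoxifen.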

[3] = molecular target: Glucocorticoid receptor (Homo sapiens) (UniProt P04150); experiment: qHTS assay for small molecule antagonists of glucocorticoid receptor signaling (AID 588533; active = well fitted inhibition curve with a large enough effect in the signal ratio, with a control signal flat, not every such curve was filed as active; the % refers to the signal ratio;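 note: cells stimulated with 2 nM dexamethasone as agonist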; note: potency is the fitted concentration of half-maximal effect)
In short: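 Antagonist-mode qHTS: compound titrations added to GRE-bla HeLa cells, then dexamethasone 2 nM final; 18 h, 37 C. CCF4 FRET fluorescence normalized to dexamethasone and DMSO; IC50 from Hill fit.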

[4] = qHTS assay for small molecule antagonists of peroxisome proliferator-activated receptor delta signaling (AID 588535; active = well fitted inhibition curve with a large enough effect in the signal ratio, with a control signal flat, not every such curve was filed as active; the % refers to the signal ratio; note: potency is the fitted concentration of half-maximal effect;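 for max response: cells co-treated with a PPAR-delta agonist as stimulator during compound exposure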); details: HEK293T PPARd-UAS-bla, beta-lactamase FRET ratio, 18 h; 460 nm channel
In short: (§1)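 GeneBLAzer PPAR-delta-UAS-bla HEK293T cells in medium with 2% charcoal/dextran FBS were preincubated 5 hrs at 37 C, then given compounds, incubated 18 hrs at 37 C, and read by CCF4 beta-lactamase fluorescence; IC50 from Hill fits.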

[5] = molecular target: Peroxisome proliferator-activated receptor delta (Homo sapiens) (UniProt Q03181); experiment: as above
In short: as §1

[6] = qHTS assay for small molecule agonists of the antioxidant response element (ARE) signaling pathway (AID 651741; active = well fitted activation curve with a large enough effect in the signal ratio; the % refers to the signal ratio; note: potency is the fitted concentration of half-maximal effect; for activation: % of control where 0% means no effect)
In short: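 ARE-bla HepG2 cells (beta-lactamase reporter under ARE control) were plated at 2,000 cells/well, preincubated 5 h at 37 C/5% CO2, then treated with DMSO-dissolved compounds for 16 h at 37 C; LiveBLAzer B/G FRET substrate added, fluorescence read after 2 h at room temperature.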

[7] = molecular target: Nuclear receptor ROR-gamma (Homo sapiens) (UniProt P51449); experiment: qHTS assay for small molecule antagonists of the retinoid-related orphan receptor gamma (ROR-gamma) signaling pathway (AID 651802); note: nearly all actives have a fitted effect of over 60% in size; note: potency is the fitted concentration of half-maximal effect
In short: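 CHO cells carrying TET-inducible ROR-gamma and an ROR response element–luciferase reporter were exposed to compound, then induced with doxycycline. After 16hr at 37C, luminescence was read; lower signal indicates antagonism.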

[8] = qHTS assay for cell viability of the p53RE-bla HCT-116 cell line (AID 743292); note: % is set by controls: 0 for no effect and ±100 for the full control effect; nearly all actives have a fitted effect of over 55% in size
In short: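 Intracellular ATP of p53RE-bla HCT-116 cells measured by luciferase luminescence following 16 h compound incubation at 37 C; DMSO-only wells served as vehicle controls.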

[9] = Cellular Toxicity (caspase-3) HUV-EC-C (AID 656);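 note: 0% = DMSO basal and 100% = 100 µM tamoxifen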
In short: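 Read-out: luminescence proportional to caspase 3/7 activity, measured 20 min after adding Caspase-Glo 3/7 reagent. Cells (HUV-EC-C) had received compound for 16 hr at 37°C. Increases relative to DMSO and 100 uM tamoxifen gave concentration-response AC50 values.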

[10] = Cell Viability - LYMP2-018 (AID 985);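 note: compound exposure lasted 24 hr at 37 °C; plate controls were DMSO only for no effect and tetraoctylammonium bromide at 92 µM for full effect; nearly all actives have a fitted effect of over 50% in size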
In short: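 Human lymphoblastoid cells (2500/well) were pre-incubated 5 hr at 37 C, then exposed to compounds for 24 hr at 37 C in complete medium. Viability was read as intracellular ATP by CellTiter-Glo luminescence; AC50 values came from Hill-equation fits.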

[11] = molecular target: Estrogen receptor (Homo sapiens) (UniProt P03372); experiment: qHTS assay for small molecule agonists of estrogen receptor alpha signaling (AID 588514; calls by dose curve;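 note: 0% = vehicle only and 100% = reference agonist; nearly all actives have a fitted effect of over 70% in size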)
In short: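 ER-alpha-UAS-bla GripTite HEK 293 cells in medium with 2% charcoal/dextran-treated FBS were treated with compound titrations at 37 C for 18 hrs; beta-lactamase reporter read by CCF4 fluorescence after 2 hrs at RT.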

[12] = molecular target: Bile acid receptor (Homo sapiens) (UniProt Q96RI1); experiment: qHTS assay for small molecule antagonists of farnesoid X receptor signaling (AID 588526; calls by dose curve; note: % is set by controls: 0 for no effect and ±100 for the full control effect)
In short: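 Concentration-response titrations were fitted to the Hill equation for half-maximal inhibition and maximal response, with data normalised to 50 uM chenodeoxycholic acid and DMSO control wells. Cells: FXR-UAS-bla HEK293T, dialyzed FBS.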

[13] = molecular target: Peroxisome proliferator-activated receptor gamma (Homo sapiens) (UniProt P37231); experiment: qHTS assay for small molecule antagonists of peroxisome proliferator-activated receptor gamma signaling (AID 588537; active = well fitted inhibition curve with a large enough effect in the signal ratio, with a control signal flat, not every such curve was filed as active; the % refers to the signal ratio;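 note: reporter cells co-stimulated with 50 nM rosiglitazone agonist during compound treatment; % of control where 0% means no effect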)
In short: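 PPAR-gamma-UAS-bla HEK293 cells (3000/well, 1% charcoal/dextran-stripped FBS) were preincubated 6-6.5 h at 37 C, given titrated compounds, then stimulated with 50 nM rosiglitazone for 16 h. Beta-lactamase activity was read with CCF4 dye; IC50 came from Hill fits.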

[14] = qHTS assay to identify small molecules that stimulate interleukin-8 (IL-8) secretion (AID 651758; active = well fitted activation curve with a large enough effect in the signal ratio; the % refers to the signal ratio; note: potency is the fitted concentration of half-maximal effect; for activation: 0% is about no effect)
In short: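 THP-1, 2000 cells/well; cpd 16 h, 37 C; add cryptate + XL665 anti-IL-8 Abs; RT 1-3 h; TR-FRET read.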

[15] = molecular target: Luciferin 4-monooxygenase (Photinus pyralis) (UniProt P08659); experiment: Biochemical firefly luciferase enzyme assay for NPC (AID 624030);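 note: purified P. pyralis luciferase at 10 nM with luciferin and ATP substrate; 0% = DMSO and -100% = full luciferase inhibition by PTC124 control; nearly all actives have a fitted effect of over 70% in size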
In short: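 Counter-screen for direct inhibition of the luciferase enzyme by approved-drug library compounds, run at 10 nM enzyme in 50 mM Tris acetate (final). Luminescence was read within 5 min of enzyme-buffer addition and normalized to PTC124 versus DMSO (0%).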

[16] = qHTS profiling for inhibitors of Plasmodium falciparum proliferation (AID 504749);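 note: 0% = DMSO vehicle and full inhibition = artemisinin control; nearly all actives have a fitted effect of over 60% in size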; details: P. falciparum in erythrocytes, SYBR Green DNA, 72 h, at 28.7 µM (top of the series)
In short: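 P. falciparum-infected erythrocytes (0.3% parasitemia, 2.5% hematocrit final) were exposed to compounds for 72 h at 37 C in 5% CO2, then lysed with SYBR Green buffer overnight at room temperature; parasite DNA fluorescence was normalized to artemisinin and DMSO controls.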

[17] = molecular target: Vitamin D3 receptor (Homo sapiens) (UniProt P11473); experiment: qHTS assay for small molecule antagonists of vitamin D receptor signaling (AID 588541; calls by dose curve;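 note: receptor activated by calcitriol during compound treatment; % is set by controls: 0 for no effect and ±100 for the full control effect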)
In short: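 VDR-UAS-bla HEK293T cells (2000/well, 2% charcoal-stripped FBS) were treated with titrated compounds plus 1-alpha,25-dihydroxyvitamin D3 (50 nM or 3 nM final) for 16 h at 37 C. CCF4 beta-lactamase fluorescence was read; Hill fits gave IC50.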

[18] = Cell Viability - LYMP2-016 (AID 984); note: % is set by controls: 0 for no effect and ±100 for the full control effect; nearly all actives have a fitted effect of over 55% in size
In short: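 Acute toxicity in a Coriell human lymphoblastoid line is scored as loss of intracellular ATP over 24 h of treatment in complete medium. CellTiter-Glo signal is fitted across concentrations with the Hill equation to give AC50.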

Sequence of Nuclear receptor ROR-gamma (Homo sapiens) (P51449 whole entry, looked up): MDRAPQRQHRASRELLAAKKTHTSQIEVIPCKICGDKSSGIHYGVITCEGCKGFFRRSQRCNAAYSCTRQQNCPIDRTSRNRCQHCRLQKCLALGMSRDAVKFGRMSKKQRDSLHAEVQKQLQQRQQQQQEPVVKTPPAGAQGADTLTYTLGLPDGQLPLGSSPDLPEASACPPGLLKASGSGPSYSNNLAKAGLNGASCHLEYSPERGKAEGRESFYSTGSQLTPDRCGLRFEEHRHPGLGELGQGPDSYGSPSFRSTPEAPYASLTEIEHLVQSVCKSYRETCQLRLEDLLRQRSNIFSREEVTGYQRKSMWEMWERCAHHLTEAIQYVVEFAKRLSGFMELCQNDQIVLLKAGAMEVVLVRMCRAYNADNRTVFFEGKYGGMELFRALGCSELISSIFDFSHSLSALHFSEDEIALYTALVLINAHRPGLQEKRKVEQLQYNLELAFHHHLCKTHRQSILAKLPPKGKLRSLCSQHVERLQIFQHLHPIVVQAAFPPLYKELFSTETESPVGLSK
Sequence of Estrogen receptor (Homo sapiens) (P03372 whole entry, looked up): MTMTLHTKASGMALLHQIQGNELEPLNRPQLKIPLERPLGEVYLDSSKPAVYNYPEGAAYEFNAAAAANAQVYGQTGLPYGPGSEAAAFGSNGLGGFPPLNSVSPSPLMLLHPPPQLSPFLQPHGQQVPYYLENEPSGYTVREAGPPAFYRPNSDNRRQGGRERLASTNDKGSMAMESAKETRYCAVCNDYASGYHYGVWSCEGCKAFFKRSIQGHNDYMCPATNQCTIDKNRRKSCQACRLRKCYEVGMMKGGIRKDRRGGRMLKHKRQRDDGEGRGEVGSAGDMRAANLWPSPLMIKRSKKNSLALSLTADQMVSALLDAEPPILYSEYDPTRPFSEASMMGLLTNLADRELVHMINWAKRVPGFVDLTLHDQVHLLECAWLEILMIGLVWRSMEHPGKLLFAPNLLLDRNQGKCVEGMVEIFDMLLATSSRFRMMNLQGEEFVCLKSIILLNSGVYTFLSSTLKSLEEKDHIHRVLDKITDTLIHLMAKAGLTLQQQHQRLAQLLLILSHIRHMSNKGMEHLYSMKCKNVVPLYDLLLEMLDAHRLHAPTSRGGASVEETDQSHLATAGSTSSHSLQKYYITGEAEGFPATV
Sequence of Luciferin 4-monooxygenase (Photinus pyralis) (P08659 whole entry, looked up): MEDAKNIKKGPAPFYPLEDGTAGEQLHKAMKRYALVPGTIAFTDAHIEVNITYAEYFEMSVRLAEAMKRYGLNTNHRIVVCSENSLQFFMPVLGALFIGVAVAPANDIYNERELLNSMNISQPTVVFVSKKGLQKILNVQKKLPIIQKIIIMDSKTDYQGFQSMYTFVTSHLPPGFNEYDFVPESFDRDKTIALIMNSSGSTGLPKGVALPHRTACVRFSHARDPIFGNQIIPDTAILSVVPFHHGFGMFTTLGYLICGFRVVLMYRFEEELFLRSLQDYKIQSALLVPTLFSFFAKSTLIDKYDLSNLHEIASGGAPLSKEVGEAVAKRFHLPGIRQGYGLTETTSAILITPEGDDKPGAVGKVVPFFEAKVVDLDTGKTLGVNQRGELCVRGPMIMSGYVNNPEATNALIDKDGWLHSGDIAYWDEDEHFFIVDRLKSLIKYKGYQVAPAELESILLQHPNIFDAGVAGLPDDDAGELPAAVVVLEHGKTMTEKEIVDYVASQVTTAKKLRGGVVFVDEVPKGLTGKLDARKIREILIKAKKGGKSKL
Sequence of Peroxisome proliferator-activated receptor gamma (Homo sapiens) (P37231 whole entry, looked up): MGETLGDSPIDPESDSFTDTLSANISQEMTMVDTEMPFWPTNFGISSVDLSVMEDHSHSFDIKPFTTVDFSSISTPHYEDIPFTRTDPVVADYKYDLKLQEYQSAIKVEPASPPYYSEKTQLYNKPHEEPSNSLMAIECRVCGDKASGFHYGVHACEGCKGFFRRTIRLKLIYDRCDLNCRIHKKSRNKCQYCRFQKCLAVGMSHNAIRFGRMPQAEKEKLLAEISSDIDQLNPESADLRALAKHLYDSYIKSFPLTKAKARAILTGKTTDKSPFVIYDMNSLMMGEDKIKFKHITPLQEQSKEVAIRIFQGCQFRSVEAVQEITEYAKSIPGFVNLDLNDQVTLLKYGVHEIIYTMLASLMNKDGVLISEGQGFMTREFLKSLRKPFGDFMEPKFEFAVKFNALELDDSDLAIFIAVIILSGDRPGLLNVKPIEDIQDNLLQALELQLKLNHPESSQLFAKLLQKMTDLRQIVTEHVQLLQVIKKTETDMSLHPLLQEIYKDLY
Sequence of Peroxisome proliferator-activated receptor delta (Homo sapiens) (Q03181 whole entry, looked up): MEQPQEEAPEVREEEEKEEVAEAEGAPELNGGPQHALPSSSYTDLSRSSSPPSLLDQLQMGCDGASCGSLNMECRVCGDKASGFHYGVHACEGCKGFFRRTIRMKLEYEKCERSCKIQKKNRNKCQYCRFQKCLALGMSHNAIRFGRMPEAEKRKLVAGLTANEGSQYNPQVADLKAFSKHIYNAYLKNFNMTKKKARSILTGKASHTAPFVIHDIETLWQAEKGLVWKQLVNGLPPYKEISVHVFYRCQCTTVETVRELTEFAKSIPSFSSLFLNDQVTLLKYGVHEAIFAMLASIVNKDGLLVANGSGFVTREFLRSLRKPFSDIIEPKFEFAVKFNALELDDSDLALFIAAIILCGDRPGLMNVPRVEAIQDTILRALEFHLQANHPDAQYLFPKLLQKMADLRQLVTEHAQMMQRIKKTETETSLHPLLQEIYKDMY
Sequence of Vitamin D3 receptor (Homo sapiens) (P11473 whole entry, looked up): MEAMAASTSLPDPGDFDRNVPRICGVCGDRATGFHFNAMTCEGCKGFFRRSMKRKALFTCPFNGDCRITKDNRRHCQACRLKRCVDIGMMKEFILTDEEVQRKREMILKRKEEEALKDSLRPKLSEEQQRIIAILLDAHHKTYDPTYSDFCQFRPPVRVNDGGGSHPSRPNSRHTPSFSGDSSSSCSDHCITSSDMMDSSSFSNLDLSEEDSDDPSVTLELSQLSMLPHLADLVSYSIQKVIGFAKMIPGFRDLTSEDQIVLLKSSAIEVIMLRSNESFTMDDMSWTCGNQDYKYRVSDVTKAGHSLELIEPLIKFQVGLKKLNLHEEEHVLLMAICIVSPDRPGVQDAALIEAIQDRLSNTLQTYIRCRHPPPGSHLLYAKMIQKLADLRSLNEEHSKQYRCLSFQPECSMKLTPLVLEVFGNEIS
Sequence of Glucocorticoid receptor (Homo sapiens) (P04150 whole entry, looked up): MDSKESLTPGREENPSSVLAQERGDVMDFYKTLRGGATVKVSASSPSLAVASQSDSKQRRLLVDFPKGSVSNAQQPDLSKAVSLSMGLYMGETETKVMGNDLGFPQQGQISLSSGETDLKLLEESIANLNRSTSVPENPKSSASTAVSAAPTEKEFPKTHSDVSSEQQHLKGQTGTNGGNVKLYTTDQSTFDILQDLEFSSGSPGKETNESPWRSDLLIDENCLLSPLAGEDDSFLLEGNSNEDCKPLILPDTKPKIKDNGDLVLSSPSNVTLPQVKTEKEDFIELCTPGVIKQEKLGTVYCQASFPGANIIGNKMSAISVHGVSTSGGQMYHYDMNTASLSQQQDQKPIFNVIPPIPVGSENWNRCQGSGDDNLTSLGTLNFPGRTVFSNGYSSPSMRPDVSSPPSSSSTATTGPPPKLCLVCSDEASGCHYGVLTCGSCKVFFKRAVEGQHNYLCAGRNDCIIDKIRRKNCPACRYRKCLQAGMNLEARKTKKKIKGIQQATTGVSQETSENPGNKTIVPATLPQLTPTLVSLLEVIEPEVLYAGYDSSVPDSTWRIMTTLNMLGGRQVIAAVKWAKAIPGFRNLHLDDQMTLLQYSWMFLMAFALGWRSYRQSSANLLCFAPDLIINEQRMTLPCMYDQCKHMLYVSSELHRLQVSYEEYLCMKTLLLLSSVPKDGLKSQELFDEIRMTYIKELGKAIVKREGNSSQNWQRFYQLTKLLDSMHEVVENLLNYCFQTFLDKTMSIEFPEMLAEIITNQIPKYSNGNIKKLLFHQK
Sequence of Bile acid receptor (Homo sapiens) (Q96RI1 whole entry, looked up): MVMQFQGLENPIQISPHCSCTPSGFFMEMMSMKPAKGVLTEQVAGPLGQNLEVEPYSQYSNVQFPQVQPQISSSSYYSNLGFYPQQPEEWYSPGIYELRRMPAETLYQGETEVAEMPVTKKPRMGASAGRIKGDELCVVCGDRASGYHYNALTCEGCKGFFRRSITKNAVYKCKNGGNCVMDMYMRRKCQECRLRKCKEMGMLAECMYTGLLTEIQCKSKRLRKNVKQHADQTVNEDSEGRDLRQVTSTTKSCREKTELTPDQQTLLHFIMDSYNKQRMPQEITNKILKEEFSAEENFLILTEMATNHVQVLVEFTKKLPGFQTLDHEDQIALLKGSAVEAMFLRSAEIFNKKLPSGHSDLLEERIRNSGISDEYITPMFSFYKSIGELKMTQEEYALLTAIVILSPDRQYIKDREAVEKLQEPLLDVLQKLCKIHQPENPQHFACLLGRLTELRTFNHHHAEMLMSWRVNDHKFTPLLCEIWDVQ

C=CC(=O)OCCOCCOCCOCCOC(=O)C=C
inactive: outcome [2] | Potency [8]
active: activity change, negative = cytotoxicity [1] -110% and -111% | Potency [3] 39.8 µM | Potency [5] 28.2 µM | Potency [6] 42.2 µM and 37.6 µM | Potency [7] 11.9 µM and 21.1 µM
-103%: max response [4]

CN(C)C=O
inactive: activity change, negative = cytotoxicity [1] -9.63% and 3.24% | outcome [9] | Potency [10] | Potency [11] | outcome [12] | outcome [13] | Potency [6] | Potency [14] | Potency [7] | Potency [8]

C1OCOCO1
inactive: activity change, negative = cytotoxicity [1] -19.8% | Potency [10] | outcome [12] | Potency [3] | Potency [5] | Potency [15] | Potency [6] | Potency [7] | Potency [8] | activity, negative = inhibition ([16]; parasite line A) -0.0178% | activity, negative = inhibition ([16]; parasite line B) 3.44%
2.46%: max response [4]
active: Potency [14] 66.8 µM

OCCNCCO
0.125% and 53.2%: max response [4]
inactive: activity change, negative = cytotoxicity [1] 6.19% | Potency [11] | Potency [3] | Potency [5] | outcome [17]

CCCN(CCC)C(=O)SCC
inactive: outcome [2] | Potency [18] | Potency [10] | Potency [11] | Potency [3] | outcome [13] | outcome [17] | Potency [6] | Potency [7] | Potency [8]

ClCCCl
inactive: activity change, negative = cytotoxicity [1] 3.03% | Potency [18] | Potency [11] | Potency [3] | Potency [5] | outcome [13] | outcome [17] | Potency [6] | Potency [14] | Potency [7]
-25.6% and 21.1%: max response [4]

Cc1ccccc1C
inactive: activity change, negative = cytotoxicity [1] -22.6% and -8.22% | outcome [2] | Potency [18] | Potency [11] | Potency [3] | Potency [5] | outcome [17] | Potency [6] | Potency [7] | Potency [8]
-3.07% and -4.26%: max response [4]

O=C(Nc1ccccc1)c1ccccc1O
inactive: Potency [5] | outcome [13] | Potency [8]
active: Potency [6] 15.4 µM
-6.49%: max response [4]

O=NO
3.13% and -3.55%: max response [4]
inactive: outcome [2] | outcome [9] | Potency [18] | Potency [5] | outcome [13] | outcome [17] | Potency [14]

CC1=CC(C)(C)Nc2ccccc21
inactive: activity change, negative = cytotoxicity [1] -24% and 1.94% | outcome [2] | Potency [18] | Potency [11] | Potency [5] | outcome [13] | outcome [17] | Potency [14] | Potency [7] | Potency [8]
34.8% and 1.74%: max response [4]

S=C1NC=NC2N=CNC12 (stereo unspecified)
active: Potency [6] 23.7 µM | Potency [14] 42.2 µM
inactive: outcome [2] | Potency [10] | Potency [15] | Potency [7] | activity, negative = inhibition ([16]; parasite line A) -17.9% | activity, negative = inhibition ([16]; parasite line B) -14.3%

O=[N+]([O-])c1cccc(Cl)c1Cl
inactive: Potency [18] | Potency [10] | Potency [11] | outcome [12] | Potency [3] | Potency [5] | outcome [13] | outcome [17] | Potency [6] | Potency [14] | Potency [7]
-5.68% and -3.79%: max response [4]

C/C=C\c1ccc(OC)cc1
-7.78%: max response [4]
inactive: outcome [9] | Potency [10] | outcome [12] | Potency [5] | outcome [13] | Potency [15] | Potency [14] | Potency [7] | Potency [8] | activity, negative = inhibition ([16]; parasite line A) -0.333% | activity, negative = inhibition ([16]; parasite line B) -2.16%

CCC(C)c1ccccc1O (stereo unspecified)
-8.1% and -17.6%: max response [4]
inactive: outcome [9] | Potency [10] | Potency [3] | Potency [5] | outcome [13] | outcome [17] | Potency [7] | Potency [8]

COC(=O)c1ccc(C=O)cc1
inactive: outcome [2] | outcome [9] | Potency [18] | Potency [11] | outcome [12] | Potency [3] | Potency [5] | outcome [13] | outcome [17] | Potency [6] | Potency [7] | Potency [8]
6.11% and 19.8%: max response [4]

O=C(O)CC(C(=O)O)C(CC(=O)O)C(=O)O (stereo unspecified)
inactive: Potency [11] | outcome [12] | Potency [3] | Potency [5] | outcome [13] | outcome [17] | Potency [6] | Potency [14]
5.81%: max response [4]

Reference: PubChem BioAssay (NCATS)
